Screening data: PubChem BioAssay, The Scripps Research Institute Molecular Screening Center
A selection: hits, their analogues and other compounds. The true share with any hit is near 4.1%.
ssDAF12 agonist = activators of S. stercoralis DAF-12 nuclear receptor; HEK293 ssDAF-12/GRIP1 lit1-tk-luc reporter, luminescence; % of 3 µM dafachronic acid response; activation, % at 6.8 µM; hit rate 1% among 370,000;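 active means activation above the mean over all tested compounds plus 3 SD, cut at about 0.9% in these data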
hcDAF-12 act = activates DAF-12 receptor from parasite H. contortus | activation, % at 6.8 µM | HEK293 hcDAF-12 lit1-tk-luc reporter, luminescence; 0% DMSO, 100% Δ7-dafachronic acid | hit rate 1.4% among 370,000 | AID 652067;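 active means activation above the mean of all tested compounds plus 3 SD, cut at about 5.5% in these data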
hgDAF-12 ag = agonists of H. glycines DAF-12 nuclear receptor; HEK293 GAL4-hgDAF12 UAS-luciferase reporter, agonist luminescence; normalized to butyrate control; activation, % at 6.8 µM; hit rate 1.8% among 370,000; AID 687014;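 active means activation above a cutoff set at the mean of all screened compounds plus 3 SD, cut at about 10% in these data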
DAX1 inh-1 = NR0B1 (DAX1) inhibition; hit rate 0.99% among 340,000; inhibition, % at 6.75 µM; HEK293 Gal4-DAX1 luciferase reporter, luminescence; P51843;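 active means inhibition above the mean over all tested compounds plus 3 SD, cut at about 4.2% in these data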;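 further: inhibition shows as a rise in luminescence from relieved DAX1 repression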
Target sequence (P51843 207-470 limits assumed): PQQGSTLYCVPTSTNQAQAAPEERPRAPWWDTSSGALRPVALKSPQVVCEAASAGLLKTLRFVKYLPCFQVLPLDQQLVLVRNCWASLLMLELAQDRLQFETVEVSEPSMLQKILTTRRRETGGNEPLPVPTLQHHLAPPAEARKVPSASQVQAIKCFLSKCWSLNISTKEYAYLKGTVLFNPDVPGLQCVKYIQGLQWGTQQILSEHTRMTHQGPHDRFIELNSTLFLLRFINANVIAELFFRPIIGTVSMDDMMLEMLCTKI
DAX1 inh-2 = inhibitors of DAX1 repression of SF-1 activated StAR promoter | HEK293T StAR-luciferase reporter, SF-1/DAX-1 repression relief | inhibition, % at 6.8 µM | hit rate 1.1% among 370,000;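 active means inhibition above the mean over all tested compounds plus 3 SD, cut at about 3.6% in these data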;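 further: higher inhibition means more luminescence from relief of DAX-1 repression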
Numbers stand for hits; - = inactive; . = no result shown.

SMILES	ssDAF12 agonist	hcDAF-12 act	hgDAF-12 ag	DAX1 inh-1	DAX1 inh-2
O=C(O)c1ccccc1NC(=O)c1cc2ccccc2oc1=O	-	-	-	-	-
CCc1cc(=O)oc2cc(OC(C)C(=O)NCC3CCC(C(=O)O)CC3)c(Cl)cc12 (stereo unspecified)	-	-	-	5.9	-
Cc1nccnc1Sc1ccccc1	2.0	-	-	-	-
N#C/C(=C(/O)COc1ccccc1)c1nc2ccccc2s1	-	-	-	-	-
CC(C)NC(=O)OC1CC2CC1[C@H]1CCCCN1C2=O (stereo partly specified)	-	-	-	.	-
COc1ccc(N2C(=O)c3ccccc3NC23CCC(C)CC3)cc1 (stereo unspecified)	-	-	12.8	-	-
Cc1ccnc(NC(=O)CCC(=O)c2cccs2)c1	-	-	-	-	4.0
C=CCN1C(=O)[C@@H](CC(=O)NCCCN2CCCC2=O)[C@]2(C(=O)OCC)CCCCC/C=C/12	-	-	-	.	-
Cc1cccnc1NC(=S)Nc1ncccc1C	-	-	11	4.8	-
CCC[C@H]1[C@@H](NC(=O)C2CCCCC2)CC[C@@]23CCCN2C(=O)CCC[C@@H]13	-	-	-	.	.
O=C(NCCc1ccc2c(c1)OCCO2)c1ccccc1F	-	-	12	-	-
Cc1ccc(-c2nc(N3CCN(C)CC3)c3ccccc3n2)cc1	-	6.3	-	-	-
Cc1ccc(COn2c(-c3ccc(Cl)cc3)nc3ccc([N+](=O)[O-])cc32)cc1	1.1	-	-	4.7	-
CN(C)/C=N/c1ncc(C(=O)c2ccccc2)s1	-	-	-	-	-
O=C(OC12CCCN(C1)/C(=C/c1ccncc1)C2)C1CCCCC1 (stereo unspecified)	-	-	-	.	-
Cc1c(Br)c(C(=O)N2CCc3ccccc32)nn1C	-	-	-	4.4	-
O=C1C(=O)N(c2cccc(Cl)c2)C(c2ccccc2[N+](=O)[O-])/C1=C(\O)c1ccccc1 (stereo unspecified)	.	.	.	-	.
O=C(N/N=C/C=C\c1ccccc1[N+](=O)[O-])c1ccccn1	-	-	10.7	-	-
COC(=O)C1CN(Cc2cn(Cc3ccc(OC)cc3)nn2)CCS(=O)(=O)N1Cc1ccccc1 (stereo unspecified)	-	-	-	.	-
Cc1ccccc1-c1cccc2c3c([nH]c12)[C@@H]1C[C@H]2[C@@H](CN1CC3)[C@H](C)ON2C	-	-	-	.	-
Nc1sc(-c2ccccc2)cc1C(=O)NCCc1c[nH]c2ccccc12	-	-	-	.	-
COc1ccc(C)cc1-n1nnnc1SCc1nc2ccccc2s1	1.2	5.9	-	-	-
Cc1ccc(-c2ccc3nnc(SCC(N)=O)n3n2)cc1	-	-	-	7.0	-
CCSc1nnc(NC(=O)C2CC2c2ccccc2)s1 (stereo unspecified)	-	-	-	12	-
CN(C)S(=O)(=O)c1cc(NC(=O)CN2CCc3ccccc32)ccc1Cl	1.0	-	-	-	-
SMILES	ssDAF12 agonist	hcDAF-12 act	hgDAF-12 ag	DAX1 inh-1	DAX1 inh-2
CCOC(=O)c1[nH]c(C)c(C(=O)Nc2ccc3c(c2)OCCO3)c1C	-	-	-	-	-
Cn1c(=O)[nH]c2c(Br)nccc21	-	-	-	.	-
O=C(CSc1ccc(-c2nc3ccccc3[nH]2)cn1)Nc1ccc2c(c1)OCCO2	.	.	.	-	.
Cc1c(C)c2c(OCC(=O)NCc3ccncc3)cc3c(c2oc1=O)CCC(C)(C)O3	-	-	-	5.9	-
O=C(O)c1ccc2c(c1)S(=O)(=O)N=C1CCCCCN12	-	-	-	5.1	-
O=C(O)c1cccc(N2C(=O)c3ccc(C(=O)c4cccc([N+](=O)[O-])c4)cc3C2=O)c1	5.8	-	-	-	-
Cc1ccnc(NC(=O)CCCNC(=O)c2ccc(Cl)cc2)c1	-	-	-	-	4.0
N#Cc1ccccc1NC(=O)COC(=O)c1cccs1	-	-	-	-	-
Cc1cc(C)c(S(=O)(=O)Nc2nnc(C)s2)c(C)c1	-	-	-	-	-
Cc1nn(-c2ccccc2)c2sc(C(=O)O)cc12	-	-	-	-	-
COc1cccc(NC(=O)Nc2nc3ncccn3c2-c2ccc(F)c(F)c2)c1	-	-	-	.	-
COc1ccc(NC(=O)COC(=O)CC2CCCC2)cc1	1.2	-	-	-	-
COc1ccccc1NC(=O)c1csc2c1CCCC2	-	-	-	-	-
COc1cccc2oc3cc(C#CC4(O)CCCCC4)ccc3c(=O)c12	-	5.8	-	-	4.0
Cc1ccc2nc(C(C)(C)C)c(Cc3ccccc3C(F)(F)F)n2c1	-	-	-	.	-
[O-][n+]1cccc2c(Br)cc(Br)c(O)c21	-	-	-	4.5	-
O=C(N/N=C/c1coc2ccccc2c1=O)c1cccc([N+](=O)[O-])c1	-	-	-	-	-
COc1cc(C(c2c(C(=O)O)[nH]c3ccccc23)c2c(C(=O)O)[nH]c3ccccc23)ccc1OCc1ccccc1	-	5.9	-	-	-
Cc1cccc(-c2nnc(SCC(=O)Nc3cccc4ccccc34)n2Cc2ccco2)c1	-	-	-	.	-
C(=N/N1CCN(c2ccccc2)CC1)/c1ccco1	-	-	-	.	-
CC(=O)Oc1ccc(C(=O)Nc2ccccc2C(=O)Nc2cccc(C(=O)O)c2)cc1	-	-	-	5.4	-
CN(CCCNC(=O)c1cn(C)c2ccc(S(=O)(=O)N(C)C)cc2c1=O)c1ccccc1	-	-	-	5.3	-
Cc1ccc(-c2ccc(C(=O)NCc3ccccc3)o2)c2ccccc12	-	-	-	-	-
CCOc1ccc(S(=O)(=O)N2CC(=O)Nc3ccccc32)cc1C#N	-	-	-	4.3	-
CCCN(CC1CC1)c1nc(C)nc2c1nnn2Cc1ccccc1	-	-	-	.	-
SMILES	ssDAF12 agonist	hcDAF-12 act	hgDAF-12 ag	DAX1 inh-1	DAX1 inh-2
COc1ccc(/C=N/OC(=O)Nc2ccccc2OC)cc1	-	-	12	-	-
Cc1cc(OCCCN2CCC(C(O)(c3ccccc3)c3ccccc3)CC2)ccc1Br	-	-	-	.	-
CCOC(=O)C1C[C@@H](O)C=CC1=O (stereo partly specified)	-	-	-	.	.
O=C(C1CCC(Cn2c(=S)[nH]c3ccccc3c2=O)CC1)N1CCN(c2ccccc2)CC1 (stereo unspecified)	-	-	-	-	-
CC(=O)c1cc(-c2ccccc2-c2ccccc2)c(=O)n2c1CCC2	-	-	-	.	-
CCOc1ccc(NC(=O)c2ccc(OC)cc2)cc1	-	-	12.9	-	-
Cc1ccc(S(=O)(=O)N2Cc3ccccc3CC2C(=O)N(C)C)cc1 (stereo unspecified)	-	-	-	-	-
Cc1[nH]n(-c2ccccc2)c(=O)c1C=NCC1CCCO1 (stereo unspecified)	1.0	-	-	-	-
COc1ccc([C@H]2OC(=O)C[C@@H]2C(=O)N2CCCCC2)cc1OC	-	-	-	.	-
